Laboratory results taken from PubChem BioAssay AID1159580 (chemical genetic matrix, 2015).
Hit rate of the full screen: of about 5,500 compounds, about 2,000 (36%) were called active. Roughly 18% stayed inconclusive and do not appear here. Rule as the data show it: active = normalized growth mostly below about 0.91 (no sharp cut-off); inconclusive = no clear call, values can overlap the other calls; inactive = mostly above about 0.92. Some of the results follow.

Experiment: chemical genetic growth profiling, strain panel (AID 1159580);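 also: tested at 20 µM; growth read once vehicle control cultures reached saturation at 30 °C; 1 = growth at the plate median or of vehicle wells; lower values mean less growth of the strain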
Conditions: S. cerevisiae deletion strains, growth OD

Measured: normalized growth

Cc1cc(C)c(/C=C2\C(=O)Nc3ccccc32)[nH]1
active: locus YMR307W, strain GAS1, stronger effect = lower value 0.887 | locus YOR083W, strain WHI5 (second series), stronger effect = lower value 0.847
inactive: locus YAL013W, strain DEP1, stronger effect = lower value 0.967 | locus YAL040C, strain CLN3, stronger effect = lower value 1.06 | locus YCL061C, strain MRC1 (second series), stronger effect = lower value 0.994 | locus YDR150W, strain NUM1, stronger effect = lower value 0.939 | locus YDR363W, strain ESC2, stronger effect = lower value 0.987 | locus YER002W, strain NOP16, stronger effect = lower value 0.999 | locus YGR078C, strain PAC10, stronger effect = lower value 0.991 | locus YGR229C, strain SMI1, stronger effect = lower value 0.917 | locus YMR263W, strain SAP30, stronger effect = lower value 0.99 | locus YNL128W, strain TEP1, stronger effect = lower value 0.935 | locus YNL153C, strain GIM3, stronger effect = lower value 0.872 | locus YNL175C, strain NOP13, stronger effect = lower value 0.992 | locus YNL197C, strain WHI3, stronger effect = lower value 0.934 | locus YNL224C, strain SQS1, stronger effect = lower value 0.929

O=C1Nc2ccccc2/C1=C\c1ccc(Cl)cc1
active: locus YHR030C, strain SLT2, stronger effect = lower value 0.755 | locus YHR205W, strain SCH9, stronger effect = lower value 0.519 | locus YLR113W, strain HOG1, stronger effect = lower value 0.692 | locus YPL256C, strain CLN2, stronger effect = lower value 0.742
inactive: locus YAR019C, strain CDC15, stronger effect = lower value 0.946 | locus YBL105C, strain PKC1, stronger effect = lower value 0.943 | locus YBR135W, strain CKS1, stronger effect = lower value 0.94 | locus YBR136W, strain MEC1, stronger effect = lower value 0.941 | locus YBR160W, strain CDC28, stronger effect = lower value 0.947 | locus YDL017W, strain CDC7, stronger effect = lower value 0.945 | locus YDL028C, strain MPS1, stronger effect = lower value 0.947 | locus YDL101C, strain DUN1, stronger effect = lower value 0.967 | locus YDL108W, strain KIN28, stronger effect = lower value 0.948 | locus YDL132W, strain cdc53, stronger effect = lower value 0.94 | locus YDL214C, strain PRR2, stronger effect = lower value 0.801 | locus YDR052C, strain DBF4, stronger effect = lower value 0.954 | locus YDR054C, strain cdc34, stronger effect = lower value 0.927 | locus YDR226W, strain ADK1, stronger effect = lower value 0.937 | locus YDR477W, strain SNF1, stronger effect = lower value 0.817 | locus YER123W, strain YCK3, stronger effect = lower value 0.8 | locus YER133W, strain GLC7, stronger effect = lower value 0.815 | locus YFL009W, strain cdc4, stronger effect = lower value 0.942 | locus YFL029C, strain CAK1, stronger effect = lower value 0.95 | locus YFR003C, strain YPI1, stronger effect = lower value 0.942 | locus YFR019W, strain FAB1, stronger effect = lower value 0.924 | locus YFR028C, strain CDC14, stronger effect = lower value 0.941 | locus YGR040W, strain KSS1, stronger effect = lower value 0.823 | locus YGR052W, strain FMP48, stronger effect = lower value 0.779 | locus YGR092W, strain DBF2, stronger effect = lower value 0.82 | locus YHR079C, strain IRE1, stronger effect = lower value 0.776 | locus YHR082C, strain KSP1, stronger effect = lower value 0.794 | locus YIL147C, strain SLN1, stronger effect = lower value 0.944 | locus YJL095W, strain BCK1, stronger effect = lower value 0.741 | locus YJL128C, strain PBS2, stronger effect = lower value 0.852 | locus YJL157C, strain FAR1, stronger effect = lower value 0.819 | locus YJR016C, strain ILV3, stronger effect = lower value 0.946 | locus YJR066W, strain TOR1 (second series), stronger effect = lower value 0.651 | locus YJR066W, strain TOR1, stronger effect = lower value 0.781 | locus YKL048C, strain ELM1, stronger effect = lower value 0.862 | locus YKL067W, strain YNK1, stronger effect = lower value 0.867 | locus YKL101W, strain HSL1, stronger effect = lower value 0.829 | locus YKL193C, strain SDS22, stronger effect = lower value 0.942 | locus YKL203C, strain TOR2, stronger effect = lower value 0.91 | locus YLR133W, strain CKI1, stronger effect = lower value 0.818 | locus YLR403W, strain SFP1, stronger effect = lower value 0.714 | locus YML070W, strain DAK1, stronger effect = lower value 0.81 | locus YMR001C, strain CDC5, stronger effect = lower value 0.94 | locus YMR205C, strain PFK2 (second series), stronger effect = lower value 0.825 | locus YMR277W, strain FCP1, stronger effect = lower value 0.936 | locus YNL006W, strain LST8, stronger effect = lower value 0.956 | locus YNL020C, strain ARK1, stronger effect = lower value 0.801 | locus YNL161W, strain CBK1, stronger effect = lower value 0.948 | locus YNL183C, strain NPR1, stronger effect = lower value 0.788 | locus YNL207W, strain RIO2, stronger effect = lower value 0.947 | locus YNL222W, strain SSU72, stronger effect = lower value 0.945 | locus YNL307C, strain MCK1 (second series), stronger effect = lower value 0.844 | locus YOL078W, strain AVO1, stronger effect = lower value 0.951 | locus YOL136C, strain PFK27, stronger effect = lower value 0.833 | locus YOR061W, strain CKA2, stronger effect = lower value 0.853 | locus YOR119C, strain RIO1, stronger effect = lower value 0.9 | locus YOR231W, strain MKK1, stronger effect = lower value 0.863 | locus YOR329C, strain SCD5, stronger effect = lower value 0.949 | locus YPL031C, strain PHO85, stronger effect = lower value 0.816 | locus YPL153C, strain RAD53, stronger effect = lower value 0.836 | locus YPL204W, strain HRR25, stronger effect = lower value 0.824 | locus YPL209C, strain IPL1, stronger effect = lower value 0.943 | locus YPR025C, strain CCL1, stronger effect = lower value 0.943 | locus YPR106W, strain ISR1, stronger effect = lower value 0.926 | locus YPR111W, strain DBF20, stronger effect = lower value 0.917 | strain NNK1, stronger effect = lower value 0.92 | strain TSCII, stronger effect = lower value 0.949
